This is an account of results in PubChem BioAssay.

Experiment [1] is described as follows: small molecules captured by biotinylated probe aFSTL3 – biochemical, small-molecule microarray, fluorescence 635/667, stem cell growth factor project, primary screen (AID 1064).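 Note: measures binding of the biotinylated anti-FSTL3 antibody to printed compounds.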 Particulars: higher = more signal.
Experiment [2] is described as follows: binders from COS7 lysate, DM2A8 probe, primary screen, torsin A project, cell lysate, small-molecule microarray, fluorescence 635/667 (AID 1065). Particulars: higher = more signal, COS7 lysate expressing mutant human TOR1A.
Experiment [3] is described as follows: small molecules captured by biotinylated probe aFGF2 – biochemical, small-molecule microarray, fluorescence 635/667, stem cell growth factor project, primary screen (AID 1067).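 Note: measures binding of biotinylated aFGF2 protein to printed compounds on slides; z-score merges feature fluorescence and signal-to-noise across triplicate slides.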 Particulars: higher = more signal.
Experiment [4] can be described thus: small molecules captured by biotinylated probe aFGF10 – biochemical, small-molecule microarray, fluorescence 635/667, stem cell growth factor project, primary screen (AID 1071).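 Note: score merges 667 nm spot intensity and signal to noise from triplicate slides.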 The settings on record: higher = more signal.
The target of experiment [5] is Neurogenic locus notch homolog protein 2 (Homo sapiens) (UniProt Q04721). The experiment is described as follows: small molecules binding Notch2 protein – biochemical, small-molecule microarray, 635 nm fluorescence, stem cell growth factors, primary screen (AID 1073). Particulars: higher = more signal.
Experiment [6] deals with Pro-neuregulin-1, membrane-bound isoform (Homo sapiens) (UniProt Q02297). The experiment in a line: small molecules binding neuregulin-1 protein – biochemical, small-molecule microarray, fluorescence 635/667, psychiatric disease protein project, primary screen (AID 1075).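 Note: score combines 667 nm spot fluorescence with signal to noise.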 Particulars: NRG1 binding, 635 nm fluorescence, higher = more signal.
Chain of Pro-neuregulin-1, membrane-bound isoform (Homo sapiens) (Q02297 whole entry, looked up, the tested form may be a part, canonical isoform): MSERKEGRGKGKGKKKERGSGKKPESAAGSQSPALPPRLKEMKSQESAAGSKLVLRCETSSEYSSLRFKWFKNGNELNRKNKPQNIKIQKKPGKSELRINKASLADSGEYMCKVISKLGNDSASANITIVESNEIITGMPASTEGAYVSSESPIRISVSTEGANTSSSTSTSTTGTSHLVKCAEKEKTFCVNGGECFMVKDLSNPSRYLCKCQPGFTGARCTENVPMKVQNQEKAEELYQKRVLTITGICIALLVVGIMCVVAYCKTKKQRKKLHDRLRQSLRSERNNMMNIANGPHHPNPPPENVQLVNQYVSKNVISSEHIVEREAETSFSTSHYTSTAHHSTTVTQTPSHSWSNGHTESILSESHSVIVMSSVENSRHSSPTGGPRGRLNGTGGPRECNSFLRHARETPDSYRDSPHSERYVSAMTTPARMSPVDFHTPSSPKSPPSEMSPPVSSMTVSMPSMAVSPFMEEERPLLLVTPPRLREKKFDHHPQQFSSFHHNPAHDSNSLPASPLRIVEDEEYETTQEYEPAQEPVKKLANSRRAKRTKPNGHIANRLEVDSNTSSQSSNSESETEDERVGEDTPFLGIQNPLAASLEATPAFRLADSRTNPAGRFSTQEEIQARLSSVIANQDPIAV
In experiment [7] the test system is Neuregulin-1 EGF-like domain. The experiment is described as follows: small molecules binding NRG1 EGF domain – biochemical, small-molecule microarray, 635 nm fluorescence, primary screen (AID 1081).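 Note: binding of the protein to compounds printed on small-molecule microarray slides.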 Particulars: higher = more signal.
The nature of experiment [8]: FRG1 expression reporter modulators in myotubes – cell-based, C2C12 myotubes, firefly/Renilla luciferase, luminescence, FRG1 inhibition for FSHD, primary screen (AID 1084). The settings on record: FRG1 promoter luciferase, higher = more signal, called active from +8 up or from −8 down.
Experiment [9] can be described thus: small molecules captured by biotinylated probe aFST – biochemical, small-molecule microarray, fluorescence 635/667, stem cell growth factor project, primary screen (AID 1086).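 Note: score merges 667 nm fluorescence with signal-to-noise of each printed compound spot.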 Particulars: higher = more signal.
A short description of experiment [10]: binders of probe aHhip on microarray, primary screen, stem cell growth factor project, biochemical, small-molecule microarray, fluorescence 635/667 (AID 1087).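 Note: score merges spot fluorescence at 667nm with spot signal to noise ratio.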 Particulars: higher = more signal.
Experiment [11] has as its system PRMT1 (protein arginine N-methyltransferase 1). The experiment is described as follows: small molecules binding arginine methyltransferase PRMT1 – biochemical, small-molecule microarray, 635 nm fluorescence, primary screen (AID 1088).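 Note: binding of Prmt1 protein to compounds spotted on small-molecule microarray slides.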 The settings on record: higher = more signal.
Experiment [12] can be described thus: growth effects on S. cerevisiae YJM789 – YJM789 clinical isolate, OD600, 24 h, basal, primary screen (AID 1089).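 Note: growth of clinical yeast isolate S. cerevisiae YJM 789 seeded 1000 cells per well; test concentration not given here.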 The settings on record: higher = more signal, called active from +8 up or from −8 down.
The nature of experiment [13]: S. pombe growth modifiers, basal conditions – strain 972, OD600, 24 h, no modulator, primary screen (AID 1090).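 Note: basal condition with compound alone and no growth modifier present; test concentration not given here.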 Particulars: S. pombe 972 growth, higher = more signal, called active from +8 up or from −8 down.
The nature of experiment [14]: budding yeast growth modifiers under rapamycin – strain BY4716, OD600, 96 h, primary screen (AID 1091). Note: test concentration not given here. Particulars: S. cerevisiae BY4716 + rapamycin, higher = more signal, called active from +8 up or from −8 down.
Experiment [15] addresses Torsin-1A-interacting protein 2 (Homo sapiens) (UniProt Q8NFQ8). The experiment is described as follows: small molecules binding lysate-expressed LULL1 – cell lysate, human LULL1 lysate, 635/667 nm fluorescence, primary screen (AID 1092).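 Note: score merges per-feature 667 nm fluorescence with signal-to-noise.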 The settings on record: small-molecule microarray, hLULL1 lysate binding, 635 nm fluorescence; higher = more signal.
A short description of experiment [16]: optical density change of DRC41 E. coli – strain DRC41, OD650, 24 h, E. coli filamentation project, primary screen (AID 1093).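 Note: MC1000 strain lacking acrAB efflux and sulA so SOS filamentation is blocked; test concentration not given here.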 Particulars: E. coli DRC41 growth, higher = more signal, called active from +8 up or from −8 down.
Experiment [17] can be described thus: probe aLefty2 binding to arrayed compounds – biochemical, biotinylated probe, 635/667 nm fluorescence, primary screen (AID 1094).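 Note: score merges spot fluorescence near 667 nm with spot signal-to-noise ratio.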 The settings on record: small-molecule microarray, higher = more signal.
The test system of experiment [18] is Noggin (protein binding on small-molecule microarray). The experiment is described as follows: small molecules binding Noggin protein – biochemical, 635/667 nm fluorescence, primary screen (AID 1095).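 Note: score merges 667 nm feature fluorescence with signal to noise over triplicate slides.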 The settings on record: 635 nm fluorescence, higher = more signal.
The target in experiment [19] is Neurogenic locus notch homolog protein 3 (Homo sapiens) (UniProt Q9UM47). The experiment is described as follows: small molecules binding NOTCH3 protein – biochemical, 635/667 nm fluorescence, primary screen (AID 1096). The settings on record: small-molecule microarray, 635 nm fluorescence, higher = more signal.
Chain of Neurogenic locus notch homolog protein 3 (Homo sapiens) (Q9UM47 whole entry, looked up): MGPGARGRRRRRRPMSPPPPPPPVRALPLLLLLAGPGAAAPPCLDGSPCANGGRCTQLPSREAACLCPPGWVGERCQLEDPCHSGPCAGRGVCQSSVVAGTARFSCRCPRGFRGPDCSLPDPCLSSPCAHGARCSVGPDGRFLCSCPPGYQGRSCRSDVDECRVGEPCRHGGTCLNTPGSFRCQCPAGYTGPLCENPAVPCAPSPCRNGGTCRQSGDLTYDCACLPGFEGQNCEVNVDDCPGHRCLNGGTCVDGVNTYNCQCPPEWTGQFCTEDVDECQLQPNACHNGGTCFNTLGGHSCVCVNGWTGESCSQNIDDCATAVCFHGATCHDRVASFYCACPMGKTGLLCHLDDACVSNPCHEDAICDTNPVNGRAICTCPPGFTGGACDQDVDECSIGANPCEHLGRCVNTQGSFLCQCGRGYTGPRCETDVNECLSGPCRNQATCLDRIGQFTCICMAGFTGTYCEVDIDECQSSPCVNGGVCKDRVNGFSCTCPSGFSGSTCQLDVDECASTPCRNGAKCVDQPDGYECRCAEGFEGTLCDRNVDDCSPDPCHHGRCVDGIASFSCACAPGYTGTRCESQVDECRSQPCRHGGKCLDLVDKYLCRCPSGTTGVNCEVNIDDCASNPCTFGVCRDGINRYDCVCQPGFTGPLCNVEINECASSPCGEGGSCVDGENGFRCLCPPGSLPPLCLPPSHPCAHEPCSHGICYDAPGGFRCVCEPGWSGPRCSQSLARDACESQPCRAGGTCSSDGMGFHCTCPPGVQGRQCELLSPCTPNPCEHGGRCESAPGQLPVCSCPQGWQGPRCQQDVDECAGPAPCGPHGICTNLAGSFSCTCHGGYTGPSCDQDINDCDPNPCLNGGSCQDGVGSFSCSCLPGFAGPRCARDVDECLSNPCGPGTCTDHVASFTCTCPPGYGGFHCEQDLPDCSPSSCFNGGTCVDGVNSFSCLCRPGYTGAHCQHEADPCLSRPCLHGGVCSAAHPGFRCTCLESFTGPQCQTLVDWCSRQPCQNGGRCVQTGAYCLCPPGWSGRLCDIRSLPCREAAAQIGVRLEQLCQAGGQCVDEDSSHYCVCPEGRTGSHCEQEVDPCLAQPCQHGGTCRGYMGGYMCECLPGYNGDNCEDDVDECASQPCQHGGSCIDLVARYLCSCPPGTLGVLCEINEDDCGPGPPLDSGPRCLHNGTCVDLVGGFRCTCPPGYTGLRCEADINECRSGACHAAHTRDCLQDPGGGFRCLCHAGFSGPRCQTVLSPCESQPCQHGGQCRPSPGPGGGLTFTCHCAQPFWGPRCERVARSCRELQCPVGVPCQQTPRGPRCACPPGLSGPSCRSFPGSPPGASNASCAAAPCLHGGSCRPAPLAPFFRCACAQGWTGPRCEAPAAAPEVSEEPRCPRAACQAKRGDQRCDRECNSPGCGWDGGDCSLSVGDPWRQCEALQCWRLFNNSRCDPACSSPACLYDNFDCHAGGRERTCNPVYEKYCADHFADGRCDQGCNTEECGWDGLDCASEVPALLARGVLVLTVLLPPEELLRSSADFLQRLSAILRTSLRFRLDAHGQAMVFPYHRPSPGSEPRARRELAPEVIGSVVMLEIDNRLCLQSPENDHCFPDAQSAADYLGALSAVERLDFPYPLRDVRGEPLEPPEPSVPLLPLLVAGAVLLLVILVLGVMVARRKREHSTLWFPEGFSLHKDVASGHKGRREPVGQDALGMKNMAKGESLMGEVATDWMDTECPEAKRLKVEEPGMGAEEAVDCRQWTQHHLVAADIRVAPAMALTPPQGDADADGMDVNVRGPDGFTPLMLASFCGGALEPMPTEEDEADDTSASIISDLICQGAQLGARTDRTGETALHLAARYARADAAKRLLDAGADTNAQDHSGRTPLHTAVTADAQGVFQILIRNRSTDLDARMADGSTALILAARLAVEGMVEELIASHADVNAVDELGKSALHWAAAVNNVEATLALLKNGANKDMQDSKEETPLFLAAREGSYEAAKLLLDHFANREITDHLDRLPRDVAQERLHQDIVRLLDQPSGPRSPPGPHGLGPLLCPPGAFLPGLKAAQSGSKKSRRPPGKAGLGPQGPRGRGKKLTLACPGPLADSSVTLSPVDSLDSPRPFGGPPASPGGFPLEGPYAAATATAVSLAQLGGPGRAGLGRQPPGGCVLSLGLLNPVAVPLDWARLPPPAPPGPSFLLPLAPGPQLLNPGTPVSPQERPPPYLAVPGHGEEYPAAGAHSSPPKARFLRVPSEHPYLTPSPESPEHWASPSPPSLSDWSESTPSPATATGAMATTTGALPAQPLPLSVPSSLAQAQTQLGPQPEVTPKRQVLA
The nature of experiment [20]: probe aEGFR binding to arrayed compounds – biochemical, biotinylated probe, 635/667 nm fluorescence, primary screen (AID 1097).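 Note: probe is a biotinylated anti-EGFR antibody binding compounds printed on slides; score combines fluorescence near 667 nm and signal to noise of each spot.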 The settings on record: small-molecule microarray, higher = more signal.

Activity calls are given as the source filed them.

Chain of Torsin-1A-interacting protein 2 (Homo sapiens) (Q8NFQ8 whole entry, looked up): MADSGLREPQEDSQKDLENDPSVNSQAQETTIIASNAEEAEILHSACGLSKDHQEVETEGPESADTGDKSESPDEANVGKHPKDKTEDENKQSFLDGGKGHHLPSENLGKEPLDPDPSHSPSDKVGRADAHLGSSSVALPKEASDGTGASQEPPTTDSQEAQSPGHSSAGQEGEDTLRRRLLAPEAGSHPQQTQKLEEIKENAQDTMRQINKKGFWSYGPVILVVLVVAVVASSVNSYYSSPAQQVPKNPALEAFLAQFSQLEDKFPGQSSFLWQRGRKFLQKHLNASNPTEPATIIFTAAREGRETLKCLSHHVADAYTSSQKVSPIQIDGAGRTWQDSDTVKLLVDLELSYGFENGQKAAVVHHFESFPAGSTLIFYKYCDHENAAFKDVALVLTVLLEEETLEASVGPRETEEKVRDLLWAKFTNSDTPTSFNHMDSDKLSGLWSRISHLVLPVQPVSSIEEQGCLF

For the molecule `COCCOC(=O)N1C(=O)[C@@]2(c3ccccc31)[C@H](C(=O)N1CCCCCCC1)[C@H]1C(=O)O[C@H](c3ccccc3)[C@H](c3ccccc3)N1[C@@H]2c1ccc(O)cc1`, the composite z-score came to 3.89 in experiment [1]; 1.42 in experiment [2]; 0.904 in experiment [3]; 0.559 in experiment [4]; 1.08 in experiment [5]; 1.59 in experiment [6]. For the same molecule, the composite z-score in experiment [7] stood at 1.15; in experiment [9], 3.43; in experiment [10], 3.37; in experiment [11] it was 1.53; in experiment [15], 4.37; in experiment [17], 1.75. Further, the composite z-score in experiment [18] stood at 1.11; in [19], 1.09; in experiment [20], 1.15. In addition, the z-score was -1.43 (inactive) in experiment [8]; -1.37 (inactive) in experiment [12]; -0.268 (inactive) in [13]; 1.63 (inactive) in [14]; 1.39 (inactive) in experiment [16].

On to `CC(=O)n1cc(C(O)C2C=CC3C(=O)N(c4ccccc4)C(=O)C3N2Nc2ccccc2F)c2ccccc21` (stereo not given), for which the composite z-score in [1] is -0.146; in [2], 0.25; in [3], -0.0757; in experiment [4], -0.274; in [5], 0.021; in experiment [6], 1.69. In addition, the composite z-score in experiment [7] was 1.02; in experiment [9] it was -0.346; in experiment [10], 0.0505; in [11] it was 0.799; in experiment [15], 2.51; in [17], -0.138. Further, the figures for the composite z-score in experiment [18], in experiment [19] and in experiment [20] were -0.872, -0.382 and -0.146, respectively. Moreover, the z-score in experiment [8] was 0.625 (inactive); in experiment [12] it was -0.626 (inactive); in experiment [13] it was -0.169 (inactive); in experiment [14], -1.6 (inactive); in [16] it was 1.01 (inactive).

For the molecule `C[C@]1(C(=O)NCC(F)(F)F)c2ccccc2C(=O)N(Cc2ccc(OC(F)(F)F)cc2)[C@H]1c1ccc(CO)cc1`, the composite z-score in experiment [1] is -0.303; in experiment [2], 0.67; in experiment [3], -0.0757; in [4], 0.198; in experiment [5] it was -0.298; in experiment [6], 0.0763. The composite z-score in [7] was 0.531; in [9], -0.209; in experiment [10], -0.0645; in experiment [11] it was 0.64; in experiment [15], 1.03; in experiment [17], -0.133. Besides, the composite z-score is 0.344 in experiment [18], -0.464 in [19] and -0.0987 in experiment [20]. The z-score in [8] was -3.89 (inactive); in experiment [12], 0.0118 (inactive); in experiment [13] it was -0.47 (inactive); in [14] it was -0.568 (inactive); in experiment [16] it was -0.975 (inactive).

As to `C=CCC(OC(C)=O)[C@@H]1[C@@H](N(Cc2ccc(-c3cccc(C(F)(F)F)c3)o2)C(=O)c2cccc3ccccc23)c2cc(OCCCO)ccc2N1C(=O)c1ccc2ccccc2c1` (stereo not given in full), the composite z-score in [1] was 0.125; in [2] it was -0.132; in experiment [3] it was -0.0909; in [4] it was 0.224; in experiment [5], -0.365; in [6] it was 0.62. Also, the composite z-score was -0.332 in experiment [7]; -0.0637 in [9]; -0.15 in [10]; -0.429 in [11]; -0.255 in [15]; -0.0728 in experiment [17]. The composite z-score in experiment [18] was 0.307; in experiment [19] it was -0.1; in experiment [20] it was -0.122. Moreover, the z-score in [8] is 0.141 (inactive); in experiment [12], 0.611 (inactive); in [13], 0.609 (inactive); in [14] it was -0.549 (inactive); in [16], 0.0268 (inactive).

Consider `CCCCNC(=O)c1ccc(C#C[Si](C)(C)C)c(OC(C)=O)c1`, for which the composite z-score in experiment [1] was -0.175; in experiment [2], 0.293; in experiment [3] it was -0.0718; in experiment [4] it was 0.112; in [5], 0.277; in [6], -0.166. The composite z-score in experiment [7] is 0.103; in experiment [9], -0.0501; in experiment [10] it was -0.0726; in [11], 0.305; in experiment [15], -0.092; in experiment [17] it was -0.0926. For the same molecule, the composite z-score in experiment [18] is 0.309; in experiment [19] it was -0.174; in experiment [20] it was -0.096. Also, the z-score in experiment [8] is 1.87 (inactive); in experiment [12], 0.453 (inactive); in experiment [13], -2.02 (inactive); in experiment [14] it was -0.973 (inactive); in [16], 1.54 (inactive).
